A selection: hits, their analogues and other compounds. The true share with any hit is near 10%.
HP1b chromo inh = inhibitors of HP1-beta chromodomain binding to methylated histone tails | Potency, µM (highest dose often 114 µM), for the others: at the top dose activity change, negative = inhibition, most hits filed as inhibitors | hit rate 0.56% among 390,000 | AlphaScreen HP1-beta / biotin-H3K9me3 peptide binding; further: potency means the concentration at half of the fitted maximal effect; nearly all actives have a fitted effect of over 70% in size
Target sequence (P83916 whole entry, looked up): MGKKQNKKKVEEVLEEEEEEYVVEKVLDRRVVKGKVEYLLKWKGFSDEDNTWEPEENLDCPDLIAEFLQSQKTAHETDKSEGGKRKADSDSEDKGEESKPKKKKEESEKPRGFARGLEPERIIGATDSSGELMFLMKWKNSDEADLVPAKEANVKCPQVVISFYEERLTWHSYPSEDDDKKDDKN
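AlphaScreen: HP1-beta (50 nM) preformed 30 min with biotin-H3(1-18)K9me3 peptide (50 nM) in PBS pH 7.4, 0.01% Tween-20. Compound added for 30 min at RT, then streptavidin donor/nickel chelate acceptor beads (10 ug/mL) for 30 min.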
Six1-Eya2 blk = inhibitors of human Six1/Eya2 interaction | AlphaScreen GST-Six1/His-Eya2 binding, biochemical; hits give low values | Q15475+O00167 | activity change, % (test concentration not listed) | hit rate 0.56% among 360,000 | AID 651725; in the data active means activity change below about -65%; inconclusive means mostly about -30% to -63%; further: on the % scale 0 is the no-effect control and ±100 the full control effect
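Homogeneous AlphaScreen proximity assay pairing GST-Six1 with His-tagged Eya2 (added as 5X mix: 250 nM and 500 nM) in 50 mM Tris pH 8.0, 300 mM NaCl, 1 mM TCEP. Glutathione donor and nickel acceptor beads; 1 h, 37 °C, dark.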
BAZ2B inh = inhibitors of human BAZ2B bromodomain; Q9UIF8; AlphaScreen BAZ2B-H3K14Ac peptide displacement; Potency, µM (doses to about 114 µM), without a hit: at the highest dose activity change, negative = inhibition, actives largely listed as inhibitors; hit rate 4.4% among 360,000; further: potency means the concentration at half of the fitted maximal effect; on the % scale 0 is the no-effect control and ±100 the full control effect; nearly all actives have a fitted effect of over 60% in size
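AlphaScreen displacement of biotin-H3(5-23)K14Ac peptide (50 nM final) from BAZ2B (50 nM final) in PBS pH 7.4, 0.01% Tween-20; complex preformed 30 min RT, then compounds (top 110 uM) 30 min RT, beads 20 min dark.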
G9a inh = inhibitors of human histone lysine methyltransferase G9a | Q96KQ7 | G9a H3K9 monomethylation, AlphaScreen, 2 h | Potency, µM (highest dose often 102 µM), for the others: at the highest dose activity, negative = inhibition, most hits filed as inhibitors | hit rate 8.8% among 350,000 | AID 504332; further: potency means the concentration at half of the fitted maximal effect; on the % scale 0 is the no-effect control and ±100 the full control effect; nearly all actives have a fitted effect of over 75% in size
Target sequence (Q96KQ7 913-1193 limits assumed): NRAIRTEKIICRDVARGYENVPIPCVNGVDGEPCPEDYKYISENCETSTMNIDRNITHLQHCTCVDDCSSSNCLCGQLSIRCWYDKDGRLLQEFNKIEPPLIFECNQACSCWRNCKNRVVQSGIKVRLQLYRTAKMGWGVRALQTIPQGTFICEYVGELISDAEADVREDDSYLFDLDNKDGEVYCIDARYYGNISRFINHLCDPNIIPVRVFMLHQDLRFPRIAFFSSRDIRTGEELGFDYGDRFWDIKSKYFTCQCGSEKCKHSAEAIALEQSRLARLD
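Chemiluminescent proximity detection of H3K9 monomethylation, read after 10 min bead incubation in the dark. Reaction: 20 nM G9a, 500 nM biotin-H3K9 peptide, 20 uM SAM cofactor, 2 h, room temperature, following 15 min enzyme-compound preincubation.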
CtBP-E1A inh = blocks the CtBP interaction with E1A; AlphaScreen GST-E1A/His-CtBP binding, 1536-well; hits give low values; hit rate 0.49% among 340,000; activity change, % (test concentration not listed); in the data active means activity change below about -65%; inconclusive means mostly about -30% to -63%; further: on the % scale 0 is the no-effect control and ±100 the full control effect
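Steps: dispense buffer (Tris pH 8.0, NaCl 300 mM, TCEP 1 mM, BSA, Tween 20); add 5X protein mix (GST-E1A, His-CtBP, 125 nM each); pin 23 nL compound; 2 h at 37 °C, dark; add 5X beads (50 ug/mL); 1 h; read.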
JMJD2A Tudor inh = JMJD2A Tudor domain (human) inhibition; O75164; AlphaScreen JMJD2A-Tudor / H3K4me3 peptide binding; Potency, µM (top dose mostly 114 µM), for the others: at the highest dose activity change, negative = inhibition, hits mostly inhibitors; hit rate 4.4% among 390,000; further: potency means the concentration at half of the fitted maximal effect; on the % scale 0 is the no-effect control and ±100 the full control effect; nearly all actives have a fitted effect of over 50% in size
Numbers without * were called inactive; ? = inconclusive; nt = no result given; ! = not confirmed by another sample; [ ] = remark or other dose. Unless noted, the call rests on the fitted dose curve; in most records, active means well fitted inhibition curve with a large enough effect; inconclusive means small, poorly fitted or top-dose-only effect; inactive means no such curve, though single readings can be large or run the other way.

SMILES	HP1b chromo inh	Six1-Eya2 blk	BAZ2B inh	G9a inh	CtBP-E1A inh	JMJD2A Tudor inh
Cc1ccc(NP(=O)(c2ccc(N(C)C)cc2NC(=O)c2cccs2)N2CCOCC2)cc1Cl (stereo not drawn)	-5%	14	-36%	79µM*	23	?
Cc1oc2ccc(O)c(CN3CCCC3)c2c1C(=O)Nc1ccc(C(C)C)cc1	19%	nt	?	1%[59 µM]	nt	-24%
O=S(=O)(c1ccc(Br)cc1)c1nc(-c2cccs2)oc1SCc1ccc(F)cc1	28%	nt	0%	-28%[59 µM]	nt	-9%
Cc1ccccc1NC(=O)COc1coc(CN2CCCc3ccccc32)cc1=O	6%	-10	50µM*	50µM*	-2	?
CC(C)Oc1ccc(CNC(=O)C(C)n2ccc3cc(S(=O)(=O)N4CCCCCC4)ccc32)cc1 (stereo not drawn)	25%	nt	-14%	-11%[59 µM]	nt	-13%
Cc1nn(-c2ccccc2)c(N)c1N=Nc1cccc(S(=O)(=O)N2CCOCC2)c1	?	-9	28µM*	?	-1	?
O=C(CSc1nc2c([nH]c3ccccc32)c(=O)n1-c1cccc(Cl)c1)NCc1ccccc1	21%[57 µM]	nt	3%	18%[59 µM]	nt	-9%
CCOc1ccc(CC(=O)Nc2nnc3n2CCS3)cc1	-2%[57 µM]	nt	11%	29%[59 µM]	nt	56µM*
Cc1ccc(/C=C2/SC(=S)N(c3ccc(S(=O)(=O)Nc4nccs4)cc3)C2=O)cc1	?	-24	?	nt	-23	?
C=C1c2ccccc2O[C@H](C(=O)OCC)C1OC (mixture of isomers)	nt	nt	nt	-27%	nt	nt
CCCCn1c(-c2nn(C)c(C)c2Cl)n[nH]c1=S	-30%	0	11%[57.1 µM]	11µM*	1	8.9µM*
CCOc1ccc(C(=S)N2CCN(C)CC2)cc1	-2%	-4	-19%	40µM*	4	-4%
Nc1c(C(=O)Nc2ccccc2F)sc2nc3c(cc12)CCCCCC3	30%	nt	4%	-3%[59 µM]	nt	-19%
N[C@@H](Cc1cc(I)c(Oc2ccc(O)c(I)c2)c(I)c1)C(=O)O	-21%	-8	50µM*!	4µM*!	-18	-24%
Cc1c(C(=O)Oc2ccc(Br)cc2)sc2ncn(Cc3ccccc3F)c(=O)c12	9%	nt	5%	-5%[59 µM]	nt	14%
FC(F)(F)Oc1ccc(NC(=S)NCCCN2CCOCC2)cc1	-1%	-1	-19%	50µM*	nt	-14%
S=C(Nc1ccc(Br)cc1Cl)N1CCN(c2ccccn2)CC1	25%	-12	-5%	18%	0	-13%
Nc1cc2c(cc1N)-c1ccccc1C2	-18%[57 µM]	-19	nt	nt	-12	8.9µM*
Cc1ccc(S(=O)(=O)c2nc(-c3ccco3)oc2NCC2CCCO2)cc1 (stereo not drawn)	26%	3	-36%	10µM*	4	-17%
COc1ccc(N2CCN(c3nc4ccc(C)cc4n4nnnc34)CC2)cc1	31%	nt	-6%	-7%[59 µM]	nt	-10%
CCOC(=O)c1c(-c2ccccc2)csc1NC(=O)c1cc(-c2cccc(Cl)c2)on1	-21%	nt	7%	8.9µM*	nt	-14%
COc1cccc(NC(=O)C(=O)NCCc2csc(-c3ccc(C(F)(F)F)cc3)n2)c1	31%[57 µM]	nt	5%	6%[59 µM]	nt	3%
CN(C)c1ccc(Nc2nc(N)c([N+](=O)[O-])c(N3CCOCC3)n2)cc1	?	-29	35µM*	7.1µM*	?	?
COc1cccc(CNCc2ccc(OC)c3ccccc23)c1OC	40µM*	0	20µM*	7%[2.33 µM]	0	3.2µM*
CCc1cccc(OCCCCNCCOC)c1	?	0	nt	7.9µM*	5	7.1µM*
SMILES	HP1b chromo inh	Six1-Eya2 blk	BAZ2B inh	G9a inh	CtBP-E1A inh	JMJD2A Tudor inh
CN1CCN(C(=O)/C(=C/c2ccc(F)cc2)c2ccsc2)CC1	61%	6	-24%	45µM*	6	1%
CC(C)n1nnnc1C(c1ccc(F)cc1)N1CCN(C2CCCC2)CC1 (stereo not drawn)	51%	0	?	79µM*	1	-21%[11.4 µM]
Cc1ccc(C(=O)Nc2ccc(S(=O)(=O)NC3=NCCCCC3)cc2)c(C)c1	18%	-12	13%	-21%	8	-18%
CC(=O)Nc1ccc(Nc2ccccc2)cc1	31%	-2	-15%	nt	4	-27%
CCCCN(C)C1=Nc2cccc3cccc1c23	24%	4	-1%	10µM*	3	?
COc1ccc(C)cc1NC(=O)c1sc2nc(-c3ccc(F)cc3)cn2c1C	22%[57 µM]	nt	3%	-5%[59 µM]	nt	-8%
Cc1cc(C)c(Nc2ncnc(N)n2)c(C)c1	15%	5	7%	nt	-18	-6%
CC(C)C(=O)NC(c1cccc([N+](=O)[O-])c1)c1ccc2cccnc2c1O (stereo not drawn)	29%	-94*	25µM*	nt	-2	?
O=C(CCc1ccccc1)OCC(=O)c1ccc(Br)cc1	9%	9	4%	16%	1	-9%
CCc1nc2sc3c(O)cc(=O)[nH]c3c2cc1C	41%	2	0%	45µM*	-6	-9%
CC(=O)O[C@@H](Cc1ccc(O)cc1)C(=O)CC(C)C	nt	-15	nt	nt	-1	nt
CCC(C)Nc1nc(-c2c[nH]c3ccccc23)cs1 (stereo not drawn)	?	78	25µM*	11µM*	26	35µM*
CCc1nn(CC(=O)NCCCN2CCc3ccccc3C2)c(=O)c2cc3sccc3n12	34%	-20	-30%	45µM*	-22	-32%
Cc1cc(OCCN2CCCCCC2)ccc1[N+](=O)[O-]	?	-2	56µM*	25µM*	-4	?
O=C1C(=O)N(Cc2cccnc2)C(c2ccccn2)/C1=C(/O)c1ccccc1 (stereo not drawn)	5%	3	?	?	3	?
COc1cc(NS(=O)(=O)c2ccc(NC(=O)c3ccccc3C(=O)O)cc2)nc(OC)n1	17%	nt	-23%	-30%[59 µM]	nt	-11%
COc1ccc2nc(NC(=O)CSc3nnc(C)s3)sc2c1	14%	2	-5%	4%	-1	1%
O=S(=O)(O)c1cc(O)c(N=Nc2ccc(O)cc2O)c2ccccc12	?	-83*	nt	nt	-94*	3.5µM*
CCNc1ccc2noc3c2c1C(=O)c1ccccc1-3	?	-74*	32µM*	?	-72*	?
O=C1CS(=O)(=O)C2(C(=O)Nc3ccccc32)N1c1cccc(Cl)c1 (stereo not drawn)	21%	nt	1%[57.1 µM]	22µM*	nt	-1%
COC(=O)c1scc(C)c1NC(=O)c1ccc(Cl)cc1	8%	10	8%	15%[0.501 µM]	-2	3%
Cc1cc2nc(-c3ccc(=O)[nH]c3)n(C)c2cc1C	17%	5	-9%	2%	9	2%
CCOc1ccc(NC(c2ccccn2)c2oc(CO)cc(=O)c2O)cc1 (stereo not drawn)	?	-26	20µM*	1.4µM*	-15	22µM*
Cc1c2cnn(-c3ccccc3)c(=O)c2c(C)n1CC(=O)NCc1ccc(Cl)cc1	33%	nt	3%	5%[59 µM]	nt	3%

Screens deposited in PubChem by National Center for Advancing Translational Sciences (NCATS).
